# Compounds with a hit are over-represented: about 10% of the library has one in this group of screens.
# Sfp inh = blocks B. subtilis Sfp PPTase activity; Q9F4F7; Potency, µM, actives largely listed as inhibitors; AID 1490; Biochemical Sfp PPTase activity, qHTS; 310,000 compounds, 3.5% hits;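 further: the enzyme is Sfp with the accession as filed and its product quenches rhodamine fluorescence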
#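 Buffer: 50 mM Hepes-Na pH 7.6, 10 mM MgCl2, 0.01% Nonidet P-40, 0.01% BSA. Enzyme 15 nM, pre-exposed to compound 15 min; substrates then added and fluorescence change tracked over 30 min.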
# VDR inhibitor = vitamin D3 receptor (human) inhibition; Potency, µM, most hits filed as inhibitors; VDR-SRC2-3 peptide fluorescence polarization, 2 h; AID 504847; 400,000 compounds, 0.93% hits; P11473
# Target sequence (P11473 whole entry, looked up): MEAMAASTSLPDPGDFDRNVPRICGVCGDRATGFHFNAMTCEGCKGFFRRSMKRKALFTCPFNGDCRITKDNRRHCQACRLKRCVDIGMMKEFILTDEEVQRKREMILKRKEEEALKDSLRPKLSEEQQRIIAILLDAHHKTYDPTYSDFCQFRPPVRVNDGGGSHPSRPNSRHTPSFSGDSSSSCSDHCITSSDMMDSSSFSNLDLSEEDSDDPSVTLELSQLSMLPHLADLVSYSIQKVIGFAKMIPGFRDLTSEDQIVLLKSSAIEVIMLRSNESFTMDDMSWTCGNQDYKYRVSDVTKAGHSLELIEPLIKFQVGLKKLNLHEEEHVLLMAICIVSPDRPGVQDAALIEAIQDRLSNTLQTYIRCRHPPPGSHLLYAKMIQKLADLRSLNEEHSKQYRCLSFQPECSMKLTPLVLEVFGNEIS
#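 FP read-out; VDR + SRC2-3 coactivator peptide; 23 nl compound by pintool; 2 h RT incubation; reagents held at 4 deg C, protected from light.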
# MmCpn inh = blocks the Methanococcus maripaludis chaperonin Mm-Cpn; purified Mm-Cpn ATPase, ADP Transcreener TR-FRET; Potency, µM (doses to about 76.9 µM), usual class: inhibitors; 330,000 compounds, 0.031% hits; AID 504842; further: nearly all actives have a fitted effect of over 80% in size
#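 Compound-treated chaperonin, 25 nM final, turns over 10 uM ATP at 37°C for 30 min following a 10 min preincubation; ADP generated competes with ADP-d2 for Eu-cryptate antibody, lowering FRET.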
# CCT chaperon mod = changes cytosolic chaperonin activity; purified chaperonin ATPase assay, HTRF ADP detection, 30 min; activity change, % (no concentration beside the values), hits read low; 360,000 compounds, 0.3% hits; in the data active means activity change below about -30%
#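 First, chaperonin was dispensed at 40 nM or 20 nM final depending on batch activity. Next, compounds were pinned at 76 uM and ATP added at 10 uM. After 30 min at 37 °C, ADP detection reagents ran 30 min at ambient temperature.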
# PLK1 PBD block = PLK1 (human) polo-box domain binding inhibition; P53350; Plk1 PBD binding of FITC phosphopeptide, fluorescence polarization; Potency, µM, usual class: inhibitors; 360,000 compounds, 2.8% hits; AID 720504; further: series mostly up to about 57 µM; nearly all actives have a fitted effect of over 65% in size
# G9a block = inhibitors of human histone lysine methyltransferase G9a; G9a H3K9 monomethylation, AlphaScreen, 2 h; Potency, µM (titrated, usually from 102 µM), usual class: inhibitors; 350,000 compounds, 8.8% hits; further: nearly all actives have a fitted effect of over 75% in size
#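 G9a (20 nM) was preincubated 15 min with compound, then reacted 2 h at room temperature with 500 nM biotin-H3K9 peptide and 20 µM SAM. Monomethyl-H3K9 detected by AlphaScreen using anti-H3K9me1 antibody.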
# A number is an active result; i = inactive; ? = inconclusive; nt = not tested or not shown; [ ] = another dose, or the depositor's remark. Unless noted, the call rests on the fitted dose curve; in most records, active means well fitted curve in the direction sought with a large enough effect; inconclusive means small, poorly fitted or top-dose-only effect, or another doubt; inactive means no such curve, though single readings can be large; an effect the other way counts as inactive or inconclusive.
SMILES,Sfp inh,VDR inhibitor,MmCpn inh,CCT chaperon mod,PLK1 PBD block,G9a block
CC(C)(C)NCCOc1ccc(Br)cc1,i,i,i,i,i,17.8µM
COc1ccc(Cl)cc1S(=O)(=O)NC(C)C(=O)NCc1ccc2c(c1)OCO2 (configuration not stated),i,?,i,i,23.8µM,i
COC(CC(=O)NNC(=S)Nc1ccc(Cl)cc1)OC,i,i,i,i,i,i
CN(CC(=O)Nc1n[nH]c(=S)s1)S(=O)(=O)c1cccc2cccnc12,40µM,i,i,i,30µM,1.6µM
CC(C)Cc1nc(N2CCN(C(=O)c3ccccc3)CC2)c(C#N)c2c1CCC2,?,i,i,i,i,i[12.7 µM]
O=C(CN1CCC(Cc2ccccc2)CC1)N1CCc2ccccc2C1,i,i,i,i,27µM,22µM
COC(=O)c1ccccc1NC(=O)Cn1nnc2sc(-c3ccccc3)cc2c1=O,nt,i,nt,nt,nt,i
CC1(C)Cc2c(C#N)c(N3CCN(C(=O)c4ccco4)CC3)nc(-c3ccco3)c2CS1,20µM,?,i,i,i,10µM
COc1cc(NC(=O)Cn2nc3c(cc2=O)CC(C)CC3)cc(OC)c1OC (configuration not stated),nt,i,nt,nt,nt,i
Cc1sc2nc(-c3cccs3)oc(=O)c2c1C,i,i,i,i,i,i
CC(C)c1ccc(NC(=O)[C@@H](C)NC(=O)[C@@H]2Cc3ccccc3CN2)cc1,i,i,i,i,i,?
O=C1NC(=O)C(Cc2ccc(OCCN3COc4ccccc4C3=O)cc2)S1 (configuration not stated),i,i,nt,nt,nt,nt
COc1ccc(C(=O)NCc2c(C)oc(C)c2C(=O)O)cc1,i,i,i,i,i,?
COc1cccc(C(=O)NC(=S)Nc2nnn(C)n2)c1,50.1µM,i,i,i,i,2µM
CCNc1nc(NC(C)C)nc(N(C#N)CCOc2ccccc2)n1,?,i,i,i,i,13µM
CCNC(=S)N1CCNC(=O)C1CC(=O)OC (configuration not stated),79µM,i,i,i,i,i
CCN(CC(=O)Nc1ccc(NC(C)=O)cc1)C(=O)CSc1ncnc2sc(C)c(C)c12,nt,i,i,i,i,12.6µM
O=C(CSc1oc(-c2ccccc2)nc1S(=O)(=O)c1ccc(Br)cc1)c1ccccc1,nt,i,nt,nt,nt,?
CCn1c(O)c(C=Nc2ccccc2)sc1=S,56µM,i,i,i,i,?
CCOc1nc(N2CCOCC2)nc(C)c1[N+](=O)[O-],i,i,i,i,30µM,?
COc1ccc(S(=O)(=O)N2CC=C(C(=O)NC3CCCC3)CC2)cc1,i,i,i,i,29.9µM,i
Cn1c(C(=O)NC2CCCCC2)cc2sccc21,i,i,i,i,i,?
CSC(=CC(=O)c1ccccc1)SC,i,i,i,i,i,i
Cc1ccccc1C(=O)NCCCNC(=O)c1ccccc1C,nt,i,nt,i,i,nt
O=C(Cn1ncc2c([nH]c3ccccc32)c1=O)NCc1cccc(Cl)c1,nt,i,nt,nt,nt,i
SMILES,Sfp inh,VDR inhibitor,MmCpn inh,CCT chaperon mod,PLK1 PBD block,G9a block
CCc1cccc(C)c1Nc1c(-c2ccccc2)nc2sccn12,nt,i,nt,nt,nt,?
O=C(NC(NNc1ccc([N+](=O)[O-])cc1)(C(F)(F)F)C(F)(F)F)c1ccccc1Cl,i,79µM,i,i,?,?
CCOC(=O)c1ccc(NC(=O)C2CCCN(c3ccc(Sc4ccc(C)cc4)nn3)C2)cc1 (configuration not stated),nt,i,nt,nt,nt,i
CCCn1c2c(c(=N)c3c1CCC3)CCC2,i,i,i,i,i,50.1µM
O=C(NC(NC(=S)Nc1c(Cl)cccc1Cl)C(Cl)(Cl)Cl)OCc1ccccc1 (configuration not stated),i,i,i,i,i,3.2µM
COc1ccc(C(CNC(=O)c2cccc(S(=O)(=O)Nc3ccccc3OC)c2)N2CCCC2)cc1 (configuration not stated),nt,i,i,-51,i,i
O=C(Cc1ccc([N+](=O)[O-])cc1)N1CCCCCC1,i,i,i,i,i,i
COc1ccc(C2=NCCc3cc(OC)c(OC)cc32)cc1OC,i,i,i,i,i,i
COC(=O)C1=C(C(=O)OC)C2(OC1c1cccc(F)c1)C(=O)c1ccccc1C2=O (configuration not stated),79µM,i,i,i,i,25µM
